# High-throughput results from PubChem.
# Rows were chosen to be rich in hits. Some 6.2% of all compounds tested hit in one or more screens of this group.
# ATXN2 expr inh: Primary qHTS for Inhibitors of ATXN expression; HEK-293 ATXN2-luciferase reporter, luminescence, 24 h; Potency, µM (titrated, usually from 57 µM), without a hit: top-dose activity change, negative = inhibition, most hits filed as inhibitors; 360,000 tested, 0.72% active; further: on the % scale 0 is the no-effect control and ±100 the full control effect; nearly all actives have a fitted effect of over 55% in size
#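 ATXN2-luciferase reporter cells (luciferase flanked by upstream and downstream ATXN2 gene portions) were treated 24 h at 37 °C with compounds at up to 57 uM. SteadyGlo luminescence gave expression; GF-AFC fluorescence gave viability.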
# KB-3-1 cytotox: qHTS assay for MDR1-selective chemotherapeutics: Primary screen using the parental adenocarcinoma cell KB-3-1 | KB-3-1 viability, CellTiter-Glo ATP luminescence, 72 h | Potency, µM (highest dose often 46.1 µM), most hits filed as cytotoxic | 400,000 tested, 1.4% active | AID 1347075, 2019; further: on the % scale 0 is the no-effect control and ±100 the full control effect; nearly all actives have a fitted effect of over 60% in size
#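 KB-3-1 cells, DMEM (no phenol red) + 10% FBS; compound by pin transfer, 72 h, 37 °C. Readout: CellTiter-Glo luminescence after 10 min. Data normalized, curve-fitted.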
# KB-V1 MDR tox: qHTS assay for MDR1-selective chemotherapeutics: Primary screen using the drug-selected MDR subline cells KB-V1; KB-V1 MDR cells viability, CellTiter-Glo, 72 h; 400,000 tested, 3.4% active; Potency, µM (series often up to 46.1 µM), usual class: cytotoxic; AID 1347076, 2019; further: on the % scale 0 is the no-effect control and ±100 the full control effect; nearly all actives have a fitted effect of over 60% in size
#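 qHTS viability screen in drug-selected KB-V1 MDR cells: 72 h compound treatment at 37 degrees C, ATP luminescence end point.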
# HT1080-NT tox: qHTS for induction of synthetic lethality in tumor cells producing 2HG: qHTS for the HT-1080-NT fibrosarcoma cell line | Potency, µM (top dose mostly 46.1 µM), for the others: at the highest dose activity, negative = less viability, usual class: cytotoxic | HT-1080-NT fibrosarcoma viability, CellTiter-Glo ATP luminescence, 48 h | 360,000 tested, 1.6% active;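 further: NT is the 2HG producing partner of a matched IDH1 knockdown line; 0% = DMSO-treated cells and -100% = media-only wells without cells; nearly all actives have a fitted effect of over 55% in size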
#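 Read-out is CellTiter-Glo luminescence after 10 minutes at room temperature, following 48 hours' compound treatment of HT-1080-NT cells (750 cells/well, RPMI, 5% FBS, 37 degrees C).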
# ATXN viability: Viability Counterscreen for Primary qHTS for Inhibitors of ATXN expression. S2 cells (HEK-293 line with an ATXN2-luciferase reporter) viability, CellTiter-Fluor protease fluorescence, 24 h. 400,000 tested, 0.49% active. Potency, µM (doses to about 56.7 µM), hits mostly cytotoxic; further: nearly all actives have a fitted effect of over 40% in size
# HT1080 IDH1KD tx: qHTS for induction of synthetic lethality in tumor cells producing 2HG: qHTS for the HT-1080-IDH1KD cell line | 360,000 tested, 2% active | Potency, µM (top dose mostly 46.1 µM), for the others: top-dose activity, negative = toxicity, usual class: cytotoxic | HT-1080 IDH1 knockdown viability, ATP luminescence, 48 h;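 further: 0% = DMSO wells and -100% = cell-free medium wells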
#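 Viability of IDH1-knockdown HT-1080 fibrosarcoma cells was assessed by CellTiter-Glo after 48 h at 37 °C with titrated compound; concentration-effect curves were classified by fit quality and response size.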
# The depositor's hits bear a star; i = inactive; ? = inconclusive; nt = no result shown; [ ] = another dose, or the depositor's remark. The call rests on the fitted dose curve; in most records, active means well fitted curve in the direction sought with a large enough effect; inconclusive means small, poorly fitted or top-dose-only effect, or another doubt; inactive means no such curve, though single readings can be large; an effect the other way counts as inactive or inconclusive. Potency means the concentration at half of the fitted maximal effect.
SMILES,ATXN2 expr inh,KB-3-1 cytotox,KB-V1 MDR tox,HT1080-NT tox,ATXN viability,HT1080 IDH1KD tx
C=C(C)c1cccc(C(C)(C)NC(=O)Nc2ccc(C)cn2)c1,-19%,i,i,-1%,i,6%
O=C1CCCC/C1=N\Nc1ccc(OCc2ccccc2)cc1,-12%,i,i,?,i,5.2µM*
Cc1cc(C)cc(OCc2ccc(C(=O)N3N=C(C(F)F)CC3(O)C(F)F)o2)c1 (centres undefined),-12%,i,?,-9%,i,-10%
COc1cccc(NC(=O)CN(C)C(=O)c2ccc3ccccc3c2)c1,4%,i,21µM*,4%,i,-4%
O=S(=O)(c1ccc2nc(Nc3ccccc3)ccc2c1)N1CCCCC1,-5%,?,i,?,i,26µM*
N#C/C(=C/c1ccc(-c2ccc([N+](=O)[O-])cc2)o1)C(=O)Nc1nc(-c2cccs2)cs1,3%,i,i,-3%,i,0%
CCc1c(-c2cccc(Cl)c2)ncn1Cc1cccc(-c2ccccc2)c1,nt,?,16µM*,?,nt,?
COc1ccc(C(CCNCc2ccccc2)c2ccc(F)cc2)cc1 (centres undefined),-31%,?,18µM*,?,i,16µM*
COC(=O)c1ccc(CSc2nc3ccncc3n2Cc2ccc(F)cc2)cc1,15%,i,i,nt,i,nt
O=S1(=O)N[C@H](Cc2ccccc2)COc2cc(N3CCC[C@@H]3CO)ccc21,19%,21µM*,i,?,i,23µM*
CCOc1ccc(N2C(=O)CC(SCCN)C2=O)cc1 (centres undefined),-9%,i,i,7%,i,11%
Cc1ccc(-n2nnnc2SCC(=O)NCC2(N3CCOCC3)CCCCC2)c(C)c1,4%,i,21µM*,4%,?,-3%
N#Cc1ccsc1NC(=O)CN(Cc1ccccc1)Cc1ccccc1,-5%,?,10µM*,-3%,i,-6%
CCN1CCN(c2oc(-c3ccc(COc4ccccc4C)o3)nc2C#N)CC1,-30%,21µM*,i,nt,i,nt
O=C(COC(=O)c1ccccc1OCCOc1ccccc1)Nc1ccccc1Br,nt,i,i,nt,nt,nt
COc1ccc2cc(CNc3ccc(C)cc3)c(=O)n(CC(=O)Nc3cccc(C(F)(F)F)c3)c2c1,10%,i,i,nt,i,nt
CCCn1c(=O)c2ccccc2n2c(SCC(=O)N3CCc4ccccc4C3)nnc12,3%,i,2.9µM*,1%,i,-3%
Nc1nc(-c2ccc3ccccc3c2)cs1,94%,i,i,1%,i,-25%
CC(C)c1ccccc1NC(=O)Nc1nc(C(N)Cc2ccc(C(F)(F)F)cc2)cs1 (centres undefined),?,?,?,5.8µM*,nt,?
Cc1ccc(S(=O)(=O)Nc2cccc3ncccc23)cc1,-17%,i,?,1%,i,-8%
NC(=S)NN=C1c2cc(OCCN3CCOCC3)ccc2-c2ccc(OCCN3CCOCC3)cc21,7.9µM*,23µM*,?,?,nt,?
COc1ccc(CCn2cc3c(c2-c2ccccc2Br)c(=O)n(C)c(=O)n3C)cc1OC,-17%,i,i,nt,i,nt
COc1ccccc1-n1cc(CN2CCC3(CCC(CNC(=O)c4ccccc4)O3)CC2)cn1 (centres undefined),nt,nt,nt,nt,i,nt
COc1ccc(NC(=O)CN(C)C(=O)c2c(C)nn(Cc3ccccc3)c2C)cc1,7%,i,i,13%,i,1%
Clc1nc(-c2ccccc2)c2ccccc2n1,9%,i,?,-2%,i,-4%
SMILES,ATXN2 expr inh,KB-3-1 cytotox,KB-V1 MDR tox,HT1080-NT tox,ATXN viability,HT1080 IDH1KD tx
COc1ccc(C(=O)N2CCOC2CNC(=O)C(=O)NCc2ccc(Cl)cc2)cc1 (centres undefined),1%,i,23µM*,-6%,i,-10%
c1ccc(CCN=C2CCCc3c2[nH]c2ccccc32)cc1,-1%,13µM*,?,3%,?,24%
Cc1cc(C)n(-c2nc(NCCN(C)C)c3c4c(sc3n2)COC(C)(C)C4)n1,?,i,i,18µM*,i,?
Cc1ccc(S(=O)(=O)Nc2ccc(Nc3nccn4c(-c5ccc6ccccc6c5)cnc34)cc2)cc1,16%,i,12µM*,-24%,i,-1%
CCC1CN(Cc2cn[nH]c2-c2ccccc2)Cc2cc(OC)ccc2O1 (centres undefined),nt,nt,nt,nt,i,nt
O=c1[nH]c(CCC2CCCC2)nc2ccccc12,11%,i,16µM*,0%,i,0%
c1ccc(CNc2nc(N3CCN(Cc4ccccc4)CC3)nc3ccccc23)cc1,?,?,23µM*,?,i,21µM*
Cc1ccc2nc(CN3CCN(C(=O)Nc4cccc(C)c4C)CC3)oc2c1,-13%,i,i,nt,?,nt
O=C(Nc1ccc(-c2cn3ccccc3n2)cc1)c1ccc(Cl)cc1,-28%,i,i,20%,i,17%
CCn1c(=O)c2ccccc2n2c(SCC(=O)N3CCc4ccccc4C3)nnc12,19%,i,i,2%,i,11%
N[C@@H](CCC(=O)N[C@@H](CS)C(=O)NCC(=O)O)C(=O)O,-1%[25.6 µM],nt,nt,nt,i,nt
O=C(CN1C2=NCCCN2c2ccccc21)c1ccc(Br)s1,?,?,10µM*,?,i,-28%
COc1ccc2oc(-c3ccccc3[N+](=O)[O-])cc(=O)c2c1,-3%,?,5.8µM*,8.2µM*,i,6.5µM*
CCCCCN1C=CC(=C2C(=O)c3ccccc3C2=O)C=C1,nt,i,9.2µM*,23µM*,i,9.2µM*
COc1ccc2c(c1)[C@H]1[C@H](CO2)[C@H](c2ccccc2)[C@]2(C)C(=O)Nc3cc(Cl)ccc3C(=O)N12,11%,i,i,-16%,i,-26%
CCn1c(SCC(=O)Nc2cc(Cl)ccc2OC)nc2c([nH]c3ccccc32)c1=O,7%,i,i,nt,i,nt
O=C(c1cc(COc2ccc(F)cc2Cl)on1)N1CCCCCC1,nt,i,i,-7%,i,-1%
C=CCn1c(NCCc2ccccc2)nc2c1c(=O)n(C)c(=O)n2C,?,?,9.2µM*,-15%,i,?
